# From PubChem BioAssay (NCI)
# Compounds without any hit were thinned out: in the full panel of roughly 83,000, 20% have a hit.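 How to read the values: 0–100, growth inhibition (40 = 60% inhibited); 0, no net growth; -100 to 0, cell death (-40 = 40% of starting cells died; -100 = all dead).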 Unmarked numbers belong to inactive results. Calls of active or inactive are those of the source.
# System: NCI-H226 lung
# Assay: NCI-60 one-dose screen, 48 h (100 = growth as untreated, 0 = no growth, -100 = all killed)
# Details: 10 µM unless noted
# Protocol: Growth inhibition of the NCI-H226 human Non-Small Cell Lung tumor cell line is measured as a screen for anti-cancer activity. Cells are grown in 96 well plates and exposed to the test compound for 48 hours. Compounds are tested at a single concentration, which is 10^-5 M for most compounds. The reported endpoint is percent growth (GI% or GIPRCNT), where numbers from 0 - 100% represent growth inhibition, and numbers from -100% - 0 represent cell death. For example, a value of 40 represents 60% growth inhibition. A value of 0 means no net growth occurred over the course of the experiment. A value of -40 indicates 40% of cells at the beginning of the experiment died by the end of the experiment. A value of -100 means all cells are dead at the end of the experiment.
# NCI-60 Human Tumor Cell Lines Screen was performed using the standard one-dose NCI protocol, which is described in more detail at https://dtp.cancer.gov/discovery_development/nci-60/default.htm.
# Compounds with GIPRCNT values below 10 were considered active. Activity score was based on GIPRCNT using the following formula: […]
# Score is 0 for GIPRCNT values of 100 or above, 50 for GIPRCNT values of 0, and 100 for GIPRCNT values of -100.
row,SMILES,growth
1,COc1ccc(C(=O)/C=C/c2ccc(OCc3ccc(F)cc3)c(OC)c2)cc1OC,46.3%
2,COc1ccc(C(=O)/C=C/c2ccc(Cl)c(Cl)c2)cc1S(N)(=O)=O,25.5%
3,Cn1cc(-c2nc(N)nnc2-c2c[nH]c3ccc(F)cc23)c2cc(Br)cnc21,1.02% (active)
4,NS(=O)(=O)c1ccc(NNC(=O)CCC(=O)c2ccccc2)cc1,100%
5,Cc1cccc(NC(=O)CN2CCN(c3ncnc4c3cnn4-c3ccccc3)CC2)c1,84.8%
6,Clc1cccc(N/N=C/c2c[nH]c3ccc(Br)cc23)n1,22.4%
7,Cc1nc(Nc2ncc(C(=O)Nc3c(C)cccc3Cl)s2)cc(N2CCN(CCCNC(=O)COc3ccc(C4CCC(=O)NC4=O)cc3)CC2)n1 (stereo not given),68.5%
8,Cn1cc(-c2nc(N)nnc2-c2c[nH]c3ccc(Br)cc23)c2cc(Br)cnc21,11.9%
9,C=C1CC[C@@H]2[C@]3(C)COC(c4ccccc4)O[C@@H]3CC[C@@]2(C)[C@@H]1C/C=C1/C(=O)OCC1OC(C)=O (stereo not given in full),-79.8% (active)
10,O=S(=O)(Nc1cccc(-n2cnc3cc(-c4ccc(O)cc4)ccc32)c1)C1CC1,19.3%
11,Cn1cc(-c2nc(N)nnc2-c2c[nH]c3ccc(Br)cc23)c2cccnc21,87.1%
12,CN(C)CCn1c2ccccc2c2nc3ccc([N+](=O)[O-])cc3nc21,-21.2% (active)
13,COc1cc2c(c(OC)c1OC)C(=O)CC(c1cccc(NC(=O)c3cc(NC(=O)[C@H](C)N)ccc3Cl)c1)O2 (stereo not given in full),48.9%
14,CC(=O)Oc1ccccc1C(=O)[Se]CC(=O)Nc1cccc(C(F)(F)F)c1,-39.2% (active)
15,NS(=O)(=O)c1ccc(N=Nc2c(O)n(CC(=O)Nc3ccccc3Cl)c3ccccc23)cc1,-1.16% (active)
16,CCOC(=O)C1=C(N)N(c2ccccc2)C2=C(C(=O)CC(C)(C)C2)C1c1ccc([N+](=O)[O-])cc1 (stereo not given),88%
17,CCCCSc1nc(NCCc2c[nH]c3ccccc23)c(C#N)c(-c2ccc(F)cc2)n1,72.5%
18,CC(=O)Nc1ccc(C(=O)NC(=S)Nc2ccc(S(N)(=O)=O)cc2)cc1,81.9%
19,CCN(CC)C(=O)N/C(N)=N/c1nc2ccccc2s1,39.4%
20,COc1cc2c(c(OC)c1OC)C(=O)CC(c1cccc(NC(=O)[C@@H](N)CC(C)C)c1)O2 (stereo not given in full),94.3%

row,SMILES,growth
1,O=C(O)Cn1c(O)c(/C=C2/C=c3cc4c(cc3=NC2=O)OCCO4)sc1=S,103%
2,Cc1ccc2c(N)c(C(=O)Nc3ccc(OC(F)(F)F)cc3)sc2n1,47%
3,CCOc1ccc(-c2c(C#N)c(-c3ccc(Cl)cc3)nc3n[nH]c(-c4ccc(Cl)cc4)c23)cc1OC,59.1%
4,O=C(O)c1cccc(-c2ccc(/C=N/NC(=O)c3[nH]c4ccc(Br)cc4c3-c3ccccc3)s2)c1,57.6%
5,Cn1cc(NC(=O)c2cc(NC(=O)c3ccc(C#Cc4ccccc4)cc3)cn2C)cc1C(=O)NCCCN1CCOCC1,69.7%
6,COc1ccc(-c2cc(C(=O)NCc3ccccc3)nn2-c2ccc(S(C)(=O)=O)cc2)cc1OC,98.5%
7,O=C(NN1C(=O)/C(=C/C=C/c2ccc([N+](=O)[O-])o2)SC1=S)c1cccc(O)c1,-92.2% (active)
8,C#CCOc1cc(N(CC)CC)ccc1C(C(=O)NC(C)(C)C)N(C(=O)C1CCc2cc(F)ccc2O1)c1ccccc1Br (stereo not given),63.8%
9,COc1cc(C2CC(c3cc(OC)c(OC)c(OC)c3)=NN2C(C)=O)ccc1OCc1ccc(F)cc1 (stereo not given),49.8%
10,COc1ccc2oc(=O)c(C3(C)NC(=O)c4c(/C=C/C(=O)OC(C)(C)C)cccc4N3)cc2c1 (stereo not given),44.7%
11,COc1ccc(/C=C2\C(=O)Nc3ccc(Cl)cc32)cc1OCc1ccccn1,15.6%
12,CC(=O)Nc1cccc(Nc2nc(N[C@H]3CCCc4ccccc43)c3ccccc3n2)c1,111%
13,N#Cc1c(-c2cccc(O)c2O)cc(-c2ccc3ccccc3c2)[nH]c1=O,68.3%
14,CC1=C(C(=O)OC(C)C)C(c2cccc(O)c2)NC(=S)N1 (stereo not given),101%
15,N#Cc1c(-c2ccccc2Cl)cc(-c2c[nH]c3ccccc23)[nH]c1=O,64.3%
16,O=C1CCCc2cc(OCC(=O)N3CCCCC3)ccc2N1,101%
17,N/N=C(\N)c1c(N)nc(=S)[nH]c1-c1ccc(Cl)cc1Cl,106%
18,Cc1c(C(=O)NNC(=O)c2ccc(Cl)cc2)nnn1-c1ccc(Br)cc1,97.1%
19,Cc1ccc(NCC(=O)Cn2cc(COc3ccc(C=Nc4cnc5ccccc5c4)cc3)nn2)cc1,105%
20,CC(=O)N1CCN(Cc2ccc3c(NNC(=O)c4cnccn4)nc4cc(F)ccc4n23)CC1,8.73% (active)
